# Out of some 320,000 compounds screened, about 740 (0.23%) were called active. Roughly 2% stayed inconclusive and do not appear here. No cut-off for these calls is given here. The full list was thinned out, with actives kept by preference.
# Test system: Saccharomyces cerevisiae
# Experiment: qHTS Assay for Small Molecule Inhibitors of Mitochondrial Division or Activators of Mitochondrial Fusion.
# Format: functional
# Conditions: read-out: Potency
row,Structure (SMILES),AC50
1,O=C(O)Cc1ccccc1Nc1c(Cl)cccc1Cl [DICLOFENAC SODIUM],20.6 µM (active)
